Measured values reported in paper PMC7862700, “An all-to-all approach to the identification of sequence-specific readers for epigenetic DNA modifications on cytosine”.

Legend:
Test in all cases: DAPPL (digital affinity profiling via proximity ligation, sequencing); 10 mM Tris-HCl pH 7.5, 50 mM NaCl, 1 mM DTT, 4% glycerol, room temperature, 30 min; GST-TFs on glutathione beads, 16-mer random dsDNA library, 0.1% formaldehyde crosslink after washing; high values mean tight binding
FLI1 = target: T1, FLI1 (Homo sapiens, UniProt Q01543 1-452); conditions: protein: recombinant; tags: N-terminal GST; dsDNA, one strand shown
T1 sequence: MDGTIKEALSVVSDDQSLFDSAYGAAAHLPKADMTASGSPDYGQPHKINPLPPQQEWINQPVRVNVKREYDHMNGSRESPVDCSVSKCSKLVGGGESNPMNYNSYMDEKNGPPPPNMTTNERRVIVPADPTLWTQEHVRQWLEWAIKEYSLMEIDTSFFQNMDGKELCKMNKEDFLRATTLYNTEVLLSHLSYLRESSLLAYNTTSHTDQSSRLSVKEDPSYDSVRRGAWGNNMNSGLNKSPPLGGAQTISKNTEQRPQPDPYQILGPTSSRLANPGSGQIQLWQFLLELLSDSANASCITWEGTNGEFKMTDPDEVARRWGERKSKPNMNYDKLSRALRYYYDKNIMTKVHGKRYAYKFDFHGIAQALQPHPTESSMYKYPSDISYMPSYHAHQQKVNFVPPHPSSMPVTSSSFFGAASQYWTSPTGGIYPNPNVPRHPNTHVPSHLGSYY
How it was run: (§1)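 Yeast served to express human transcription factors as GST fusions, which were then captured on glutathione beads and labelled with DNA barcodes. Pooled with a tag-only sample, they were incubated with 200 nmole of a 16-mer random double-stranded DNA library for 30 min at room temperature in Tris/NaCl/DTT/glycerol buffer, washed, crosslinked with 0.1% formaldehyde, ligated by proximity, amplified by PCR and sequenced. Dividing each hexamer's read frequency for a factor by its frequency for the tag-only sample gives the binding signal.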

ELK1 = target: T2, ELK1 (Homo sapiens, UniProt P19419 1-428); conditions: protein: recombinant; tags: N-terminal GST; dsDNA, one strand shown
T2 sequence: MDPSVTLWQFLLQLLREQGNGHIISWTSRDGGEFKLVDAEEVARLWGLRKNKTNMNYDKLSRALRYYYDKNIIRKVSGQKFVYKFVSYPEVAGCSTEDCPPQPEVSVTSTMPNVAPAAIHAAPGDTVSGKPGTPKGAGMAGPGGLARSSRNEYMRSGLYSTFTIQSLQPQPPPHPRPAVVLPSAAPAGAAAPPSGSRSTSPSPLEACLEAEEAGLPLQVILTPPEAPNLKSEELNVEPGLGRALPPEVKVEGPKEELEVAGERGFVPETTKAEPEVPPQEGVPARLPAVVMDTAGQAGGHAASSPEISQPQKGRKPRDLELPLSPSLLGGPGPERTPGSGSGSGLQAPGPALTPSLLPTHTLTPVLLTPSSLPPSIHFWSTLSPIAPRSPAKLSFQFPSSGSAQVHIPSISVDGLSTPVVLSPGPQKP
How it was run: as §1

GABPA = target: T3, GABPA (Homo sapiens, UniProt Q06546 1-454); conditions: protein: recombinant; tags: N-terminal GST; dsDNA, one strand shown
T3 sequence: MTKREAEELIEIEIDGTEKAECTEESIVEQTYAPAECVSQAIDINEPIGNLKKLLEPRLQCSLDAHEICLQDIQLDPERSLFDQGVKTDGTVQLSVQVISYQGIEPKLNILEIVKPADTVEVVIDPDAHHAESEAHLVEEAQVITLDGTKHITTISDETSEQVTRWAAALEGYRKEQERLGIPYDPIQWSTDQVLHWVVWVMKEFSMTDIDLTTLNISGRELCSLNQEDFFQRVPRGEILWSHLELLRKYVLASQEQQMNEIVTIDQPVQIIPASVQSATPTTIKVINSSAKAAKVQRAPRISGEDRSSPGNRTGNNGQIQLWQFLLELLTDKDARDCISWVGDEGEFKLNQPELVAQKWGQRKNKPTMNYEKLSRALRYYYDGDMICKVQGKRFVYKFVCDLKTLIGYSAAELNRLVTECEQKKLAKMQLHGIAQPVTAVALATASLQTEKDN
How it was run: as §1

ERG = target: T4, ERG (Homo sapiens, UniProt P11308 1-479); conditions: protein: recombinant; tags: N-terminal GST; dsDNA, one strand shown
T4 sequence: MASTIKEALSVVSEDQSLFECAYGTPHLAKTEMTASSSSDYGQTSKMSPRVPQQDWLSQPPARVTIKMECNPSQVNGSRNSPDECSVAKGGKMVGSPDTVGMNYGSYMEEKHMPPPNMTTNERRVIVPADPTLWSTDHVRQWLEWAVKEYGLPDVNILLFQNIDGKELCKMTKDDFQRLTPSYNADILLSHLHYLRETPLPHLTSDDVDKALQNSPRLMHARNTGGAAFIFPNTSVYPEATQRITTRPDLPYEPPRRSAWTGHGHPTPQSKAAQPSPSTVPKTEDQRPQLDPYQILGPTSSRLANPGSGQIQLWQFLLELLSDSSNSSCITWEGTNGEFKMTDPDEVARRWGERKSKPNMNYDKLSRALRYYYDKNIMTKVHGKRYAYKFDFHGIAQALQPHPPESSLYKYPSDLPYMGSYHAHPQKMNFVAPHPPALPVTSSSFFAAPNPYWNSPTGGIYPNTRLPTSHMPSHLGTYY
How it was run: as §1

ELF1 = ELF1 (Homo sapiens, UniProt P32519 1-619); conditions: protein: recombinant; tags: N-terminal GST; dsDNA, one strand shown
Sequence of ELF1 (P32519 whole entry): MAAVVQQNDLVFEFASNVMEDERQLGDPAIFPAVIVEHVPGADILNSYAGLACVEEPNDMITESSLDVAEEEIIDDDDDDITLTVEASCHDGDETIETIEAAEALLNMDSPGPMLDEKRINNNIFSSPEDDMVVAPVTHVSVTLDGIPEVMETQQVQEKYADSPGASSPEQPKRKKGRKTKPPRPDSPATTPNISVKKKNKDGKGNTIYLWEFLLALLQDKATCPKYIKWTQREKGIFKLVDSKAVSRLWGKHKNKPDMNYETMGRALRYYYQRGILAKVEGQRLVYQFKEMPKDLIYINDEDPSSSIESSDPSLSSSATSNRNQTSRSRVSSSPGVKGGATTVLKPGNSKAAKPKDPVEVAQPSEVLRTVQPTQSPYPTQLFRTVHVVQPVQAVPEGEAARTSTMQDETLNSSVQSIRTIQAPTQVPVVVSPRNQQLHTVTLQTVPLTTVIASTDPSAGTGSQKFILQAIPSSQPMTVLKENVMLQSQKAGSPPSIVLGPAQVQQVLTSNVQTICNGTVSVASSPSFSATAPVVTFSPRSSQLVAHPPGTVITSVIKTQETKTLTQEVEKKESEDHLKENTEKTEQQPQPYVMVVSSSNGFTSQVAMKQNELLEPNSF
How it was run: as §1

EHF = target: T5, EHF (Homo sapiens, UniProt Q9NZC4 1-300); conditions: protein: recombinant; tags: N-terminal GST; dsDNA, one strand shown
T5 sequence: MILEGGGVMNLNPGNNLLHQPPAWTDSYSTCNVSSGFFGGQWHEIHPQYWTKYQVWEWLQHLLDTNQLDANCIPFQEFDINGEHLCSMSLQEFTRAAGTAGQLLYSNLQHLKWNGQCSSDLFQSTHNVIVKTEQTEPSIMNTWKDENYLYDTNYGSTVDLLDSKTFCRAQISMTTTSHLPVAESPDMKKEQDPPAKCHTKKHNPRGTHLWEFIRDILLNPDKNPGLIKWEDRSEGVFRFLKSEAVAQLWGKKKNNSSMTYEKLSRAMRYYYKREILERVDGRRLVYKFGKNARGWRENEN
How it was run: as §1

SPI1 = SPI1 (Homo sapiens, UniProt P17947 1-270); conditions: protein: recombinant; tags: N-terminal GST; dsDNA, one strand shown
How it was run: as §1

SPIB = SPIB (Homo sapiens, UniProt Q01892 1-262); conditions: protein: recombinant; tags: N-terminal GST; dsDNA, one strand shown
Sequence of SPIB (Q01892 whole entry): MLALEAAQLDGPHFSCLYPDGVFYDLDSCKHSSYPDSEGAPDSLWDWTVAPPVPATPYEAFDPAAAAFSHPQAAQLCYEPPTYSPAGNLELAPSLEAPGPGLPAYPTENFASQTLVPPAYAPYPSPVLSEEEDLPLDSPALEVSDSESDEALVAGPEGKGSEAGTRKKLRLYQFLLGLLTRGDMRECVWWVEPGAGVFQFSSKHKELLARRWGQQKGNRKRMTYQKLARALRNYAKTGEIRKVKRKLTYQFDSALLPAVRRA
How it was run: as §1

ELK3 = target: T6, ELK3 (Homo sapiens, UniProt P41970 1-407); conditions: protein: recombinant; tags: N-terminal GST; dsDNA, one strand shown
T6 sequence: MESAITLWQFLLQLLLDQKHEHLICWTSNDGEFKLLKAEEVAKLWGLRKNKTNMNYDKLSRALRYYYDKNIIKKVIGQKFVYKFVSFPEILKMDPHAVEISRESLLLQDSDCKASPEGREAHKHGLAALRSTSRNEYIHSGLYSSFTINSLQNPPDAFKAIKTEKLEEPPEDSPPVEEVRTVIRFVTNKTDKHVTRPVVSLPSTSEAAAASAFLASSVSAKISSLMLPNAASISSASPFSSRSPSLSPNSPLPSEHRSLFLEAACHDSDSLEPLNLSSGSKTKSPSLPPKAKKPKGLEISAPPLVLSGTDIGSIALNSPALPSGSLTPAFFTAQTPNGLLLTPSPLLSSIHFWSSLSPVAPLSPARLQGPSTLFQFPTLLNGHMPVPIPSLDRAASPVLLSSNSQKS
How it was run: as §1

FEV = target: T7, FEV (Homo sapiens, UniProt Q99581 1-238); conditions: protein: recombinant; tags: N-terminal GST; dsDNA, one strand shown
T7 sequence: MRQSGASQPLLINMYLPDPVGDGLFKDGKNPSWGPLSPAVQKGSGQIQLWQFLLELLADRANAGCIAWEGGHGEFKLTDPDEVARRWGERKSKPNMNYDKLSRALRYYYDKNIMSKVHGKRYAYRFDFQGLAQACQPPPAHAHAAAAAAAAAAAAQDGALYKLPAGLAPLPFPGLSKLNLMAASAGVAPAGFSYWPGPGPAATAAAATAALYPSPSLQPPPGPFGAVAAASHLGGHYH
How it was run: as §1

ETV5 = ETV5 (Homo sapiens, UniProt P41161 1-510); conditions: protein: recombinant; tags: N-terminal GST; dsDNA, one strand shown
Sequence of ETV5 (P41161 whole entry): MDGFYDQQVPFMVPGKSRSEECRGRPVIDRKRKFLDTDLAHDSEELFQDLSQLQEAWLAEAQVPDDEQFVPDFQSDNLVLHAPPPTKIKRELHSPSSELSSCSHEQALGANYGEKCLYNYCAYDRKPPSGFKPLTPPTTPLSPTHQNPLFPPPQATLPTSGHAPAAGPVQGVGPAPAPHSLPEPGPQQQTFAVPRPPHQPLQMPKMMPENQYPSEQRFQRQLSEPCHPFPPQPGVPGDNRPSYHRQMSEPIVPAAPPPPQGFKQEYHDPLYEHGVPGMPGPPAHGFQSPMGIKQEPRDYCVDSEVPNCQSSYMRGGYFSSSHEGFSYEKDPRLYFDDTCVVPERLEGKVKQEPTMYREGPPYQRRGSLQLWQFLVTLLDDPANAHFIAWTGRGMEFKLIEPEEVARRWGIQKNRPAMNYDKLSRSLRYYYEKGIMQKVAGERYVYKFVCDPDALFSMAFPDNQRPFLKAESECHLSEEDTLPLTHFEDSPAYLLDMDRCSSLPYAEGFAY
How it was run: as §1

HSF1 = HSF1 (Homo sapiens, UniProt Q00613 1-529); conditions: protein: recombinant; tags: N-terminal GST; chain copies: 3; dsDNA, one strand shown
Sequence of HSF1 (Q00613 whole entry): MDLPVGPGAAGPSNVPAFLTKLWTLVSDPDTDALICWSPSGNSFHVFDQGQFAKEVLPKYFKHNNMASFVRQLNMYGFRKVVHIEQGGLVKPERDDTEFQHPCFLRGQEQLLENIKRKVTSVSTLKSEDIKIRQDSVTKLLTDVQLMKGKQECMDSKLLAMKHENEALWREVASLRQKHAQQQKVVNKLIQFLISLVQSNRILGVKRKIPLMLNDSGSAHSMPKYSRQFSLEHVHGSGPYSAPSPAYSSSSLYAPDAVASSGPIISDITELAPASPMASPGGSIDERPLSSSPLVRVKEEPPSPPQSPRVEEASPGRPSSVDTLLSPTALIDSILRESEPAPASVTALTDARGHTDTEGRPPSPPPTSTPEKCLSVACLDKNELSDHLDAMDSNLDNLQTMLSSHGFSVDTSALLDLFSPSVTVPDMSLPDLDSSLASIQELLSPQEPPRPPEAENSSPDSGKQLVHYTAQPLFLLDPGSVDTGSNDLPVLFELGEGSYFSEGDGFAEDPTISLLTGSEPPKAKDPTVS
How it was run: as §1

SPIC = target: T8, SPIC (Homo sapiens, UniProt Q8N5J4 1-248); conditions: protein: recombinant; tags: N-terminal GST; dsDNA, one strand shown
T8 sequence: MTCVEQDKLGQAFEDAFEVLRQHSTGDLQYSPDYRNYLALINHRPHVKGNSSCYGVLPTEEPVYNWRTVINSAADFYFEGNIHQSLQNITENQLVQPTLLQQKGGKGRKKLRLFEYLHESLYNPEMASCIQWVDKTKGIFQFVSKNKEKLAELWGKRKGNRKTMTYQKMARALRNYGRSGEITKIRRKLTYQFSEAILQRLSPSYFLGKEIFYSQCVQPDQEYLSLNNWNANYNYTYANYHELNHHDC
How it was run: as §1

ELF4 = ELF4 (Homo sapiens, UniProt Q99607 1-663); conditions: protein: recombinant; tags: N-terminal GST; dsDNA, one strand shown
Sequence of ELF4 (Q99607 whole entry): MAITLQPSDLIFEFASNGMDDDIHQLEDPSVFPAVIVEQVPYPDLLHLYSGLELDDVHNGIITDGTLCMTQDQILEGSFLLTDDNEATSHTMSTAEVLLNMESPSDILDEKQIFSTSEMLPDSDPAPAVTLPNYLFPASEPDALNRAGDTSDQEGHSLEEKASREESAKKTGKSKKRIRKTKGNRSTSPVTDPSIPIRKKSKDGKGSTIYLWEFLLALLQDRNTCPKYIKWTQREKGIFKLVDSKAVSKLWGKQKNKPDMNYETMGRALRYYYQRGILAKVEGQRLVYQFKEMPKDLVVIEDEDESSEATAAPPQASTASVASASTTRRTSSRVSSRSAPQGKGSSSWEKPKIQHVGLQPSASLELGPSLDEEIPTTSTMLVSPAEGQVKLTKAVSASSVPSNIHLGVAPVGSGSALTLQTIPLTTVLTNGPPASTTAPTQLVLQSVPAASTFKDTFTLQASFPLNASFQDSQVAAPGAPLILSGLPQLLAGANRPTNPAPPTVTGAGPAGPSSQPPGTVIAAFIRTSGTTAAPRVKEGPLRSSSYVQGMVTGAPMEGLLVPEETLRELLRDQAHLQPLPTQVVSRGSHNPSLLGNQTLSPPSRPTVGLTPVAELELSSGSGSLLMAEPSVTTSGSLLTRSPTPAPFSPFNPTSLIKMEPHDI
How it was run: as §1

ELK4 = target: T9, ELK4 (Homo sapiens, UniProt P28324-2 1-405); conditions: protein: recombinant; tags: N-terminal GST; dsDNA, one strand shown
T9 sequence: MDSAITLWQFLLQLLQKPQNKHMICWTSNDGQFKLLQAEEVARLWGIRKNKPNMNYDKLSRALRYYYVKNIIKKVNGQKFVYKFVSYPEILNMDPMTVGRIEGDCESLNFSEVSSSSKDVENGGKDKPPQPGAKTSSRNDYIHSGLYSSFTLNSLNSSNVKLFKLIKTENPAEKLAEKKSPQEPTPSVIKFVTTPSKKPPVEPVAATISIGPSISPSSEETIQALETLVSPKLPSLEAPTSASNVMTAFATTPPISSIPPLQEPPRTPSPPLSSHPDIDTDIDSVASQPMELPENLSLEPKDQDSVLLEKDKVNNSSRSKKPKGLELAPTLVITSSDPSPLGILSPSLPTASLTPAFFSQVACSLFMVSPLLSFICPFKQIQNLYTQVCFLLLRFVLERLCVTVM
How it was run: as §1

ETV2 = target: T10, ETV2 (Homo sapiens, UniProt O00321 1-342); conditions: protein: recombinant; tags: N-terminal GST; dsDNA, one strand shown
T10 sequence: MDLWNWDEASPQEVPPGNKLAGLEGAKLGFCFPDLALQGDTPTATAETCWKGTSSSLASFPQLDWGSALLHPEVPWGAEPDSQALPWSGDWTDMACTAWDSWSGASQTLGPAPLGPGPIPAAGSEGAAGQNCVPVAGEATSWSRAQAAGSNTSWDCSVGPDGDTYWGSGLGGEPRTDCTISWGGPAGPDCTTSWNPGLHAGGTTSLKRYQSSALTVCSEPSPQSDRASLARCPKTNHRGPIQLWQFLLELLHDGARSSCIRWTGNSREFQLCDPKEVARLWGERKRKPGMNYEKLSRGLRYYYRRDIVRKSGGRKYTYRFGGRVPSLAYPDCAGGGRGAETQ
How it was run: as §1

ELF3 = target: T11, ELF3 (Homo sapiens, UniProt P78545 1-371); conditions: protein: recombinant; tags: N-terminal GST; dsDNA, one strand shown
T11 sequence: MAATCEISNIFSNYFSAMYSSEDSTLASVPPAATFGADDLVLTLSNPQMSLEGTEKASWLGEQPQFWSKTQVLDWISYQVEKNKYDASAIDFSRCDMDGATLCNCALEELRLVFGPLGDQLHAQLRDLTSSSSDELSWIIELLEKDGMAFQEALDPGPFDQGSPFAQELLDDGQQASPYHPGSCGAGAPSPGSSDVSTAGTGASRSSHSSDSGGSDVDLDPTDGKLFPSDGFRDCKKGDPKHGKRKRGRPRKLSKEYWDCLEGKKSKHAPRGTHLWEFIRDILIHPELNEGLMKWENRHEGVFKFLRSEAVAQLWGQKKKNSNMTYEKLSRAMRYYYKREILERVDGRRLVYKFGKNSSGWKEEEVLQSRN
How it was run: as §1

CRX = CRX (Homo sapiens, UniProt O43186 1-299); conditions: protein: recombinant; tags: N-terminal GST; dsDNA, one strand shown
Sequence of CRX (O43186 whole entry): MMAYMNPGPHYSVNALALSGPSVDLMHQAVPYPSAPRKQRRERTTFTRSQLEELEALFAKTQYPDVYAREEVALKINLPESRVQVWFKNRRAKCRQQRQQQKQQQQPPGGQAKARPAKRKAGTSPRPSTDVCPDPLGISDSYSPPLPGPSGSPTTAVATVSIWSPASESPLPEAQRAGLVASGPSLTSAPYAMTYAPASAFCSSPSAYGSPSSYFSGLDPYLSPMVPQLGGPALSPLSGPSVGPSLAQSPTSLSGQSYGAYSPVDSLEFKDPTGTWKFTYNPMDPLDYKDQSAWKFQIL
How it was run: as §1

ETV1 = ETV1 (Homo sapiens, UniProt P50549 1-477); conditions: protein: recombinant; tags: N-terminal GST; dsDNA, one strand shown
Sequence of ETV1 (P50549 whole entry): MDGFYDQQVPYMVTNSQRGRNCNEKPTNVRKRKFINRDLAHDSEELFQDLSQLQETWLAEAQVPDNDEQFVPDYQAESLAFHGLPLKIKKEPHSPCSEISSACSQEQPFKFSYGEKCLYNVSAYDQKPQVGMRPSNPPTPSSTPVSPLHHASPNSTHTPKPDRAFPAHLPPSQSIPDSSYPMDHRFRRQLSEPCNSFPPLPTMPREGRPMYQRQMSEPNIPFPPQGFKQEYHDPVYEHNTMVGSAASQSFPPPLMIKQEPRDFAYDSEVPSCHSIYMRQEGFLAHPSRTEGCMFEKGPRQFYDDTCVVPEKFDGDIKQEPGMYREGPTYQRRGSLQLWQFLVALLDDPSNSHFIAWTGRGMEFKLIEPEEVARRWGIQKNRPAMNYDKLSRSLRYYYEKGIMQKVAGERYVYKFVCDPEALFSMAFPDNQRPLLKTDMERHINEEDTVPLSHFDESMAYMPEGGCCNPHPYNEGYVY
How it was run: as §1

**Q.** Which results are given for TCCATA?
**A.** binding signal (FLI1): 1.33 fold enrichment (6-mer frequency, TF over GST control); binding signal (ELK1): 1.3 fold enrichment (6-mer frequency, TF over GST control); binding signal (GABPA): 1.18 fold enrichment (6-mer frequency, TF over GST control); binding signal (ERG): 1.25 fold enrichment (6-mer frequency, TF over GST control); binding signal (ELF1): 1.23 fold enrichment (6-mer frequency, TF over GST control); binding signal (EHF): 1.24 fold enrichment (6-mer frequency, TF over GST control); binding signal (SPI1): 1.18 fold enrichment (6-mer frequency, TF over GST control); binding signal (SPIB): 1.21 fold enrichment (6-mer frequency, TF over GST control); binding signal (ELK3): 1.35 fold enrichment (6-mer frequency, TF over GST control); binding signal (FEV): 1.21 fold enrichment (6-mer frequency, TF over GST control); binding signal (ETV5): 1.3 fold enrichment (6-mer frequency, TF over GST control); binding signal (HSF1): 1.44 fold enrichment (6-mer frequency, TF over GST control); binding signal (SPIC): 1.3 fold enrichment (6-mer frequency, TF over GST control); binding signal (ELF4): 1.2 fold enrichment (6-mer frequency, TF over GST control); binding signal (ELK4): 1.25 fold enrichment (6-mer frequency, TF over GST control); binding signal (ETV2): 1.19 fold enrichment (6-mer frequency, TF over GST control); binding signal (ELF3): 1.11 fold enrichment (6-mer frequency, TF over GST control); binding signal (CRX): 1.48 fold enrichment (6-mer frequency, TF over GST control); binding signal (ETV1): 1.32 fold enrichment (6-mer frequency, TF over GST control)
